# From the supplement of paper PMC8728848
# The entries come from a sample that favours the strongest signals as a whole.
# Key:
# Test in all cases: glycan array binding signal (z-score within array); higher = stronger binding
# Conditions in all cases: glycan notation: IUPAC condensed, linker removed
# [1] = target: Fuc(a1-2)Gal(b1-3)GalNAc(a1-3)[Fuc(a1-2)]Gal(b1-4)Glc
# Summary of the method: (§1)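 Glycan array data were curated from 3228 arrays in the Consortium for Functional Glycomics database and kept only where the protein sequence was available. Glycan names were converted to IUPAC-condensed notation, and columns mapping to the same glycan were averaged. The binding signal is a within-array Z-score, averaged across arrays of the same protein sequence at different concentrations or buffers and across linkers. Negative Z-scores can be read as non-binding.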
# [2] = target: Fuc(a1-2)Gal(b1-3)[Fuc(a1-4)]GlcNAc(b1-3)[Gal(b1-4)GlcNAc(b1-6)]Gal(b1-4)Glc
# Summary of the method: as §1
# [3] = target: Fuc(a1-2)[Gal(a1-3)]Gal(b1-3)GlcNAc(b1-6)GalNAc
# Summary of the method: as §1
# [4] = target: Fuc(a1-2)[Gal(a1-3)]Gal(b1-4)[Fuc(a1-3)]Glc
# Summary of the method: as §1
# [5] = target: Fuc(a1-2)[Gal(a1-4)]Gal(b1-4)GlcNAc
# Summary of the method: as §1
# [6] = target: Fuc(a1-2)[GalNAc(a1-3)]Gal(b1-3)GalNAc(a1-3)[Fuc(a1-2)]Gal(b1-4)GlcNAc
# Summary of the method: as §1
# [7] = target: Fuc(a1-2)[GalNAc(a1-3)]Gal(b1-4)GlcNAc(b1-3)Gal(b1-4)GlcNAc
# Summary of the method: as §1
# [8] = target: Fuc(a1-2)[GalNAc(a1-3)]Gal(b1-4)[Fuc(a1-3)]GlcNAc(b1-3)GalNAc
# Summary of the method: as §1
# [9] = target: Fuc(a1-3)[Gal(b1-4)]GlcNAc6S
# Summary of the method: as §1
# Gal(a1-3)Gal(b1-3)GlcNAc = target: Gal(a1-3)Gal(b1-3)GlcNAc
# Summary of the method: as §1
# [10] = target: Gal(a1-3)Gal(b1-4)GlcNAc(b1-3)GalNAc
# Summary of the method: as §1
# [11] = target: Gal(a1-4)Gal(b1-3)GlcNAc(b1-2)Man(a1-3)[Gal(a1-4)Gal(b1-3)GlcNAc(b1-2)Man(a1-6)]Man(b1-4)GlcNAc(b1-4)GlcNAc
# Summary of the method: as §1
# [12] = target: Gal(b1-3)GlcNAc(b1-3)Gal(b1-4)GlcNAc(b1-6)[Gal(b1-3)GlcNAc(b1-3)]Gal(b1-4)Glc
# Summary of the method: as §1
# [13] = target: Gal(b1-3)[Fuc(a1-4)]GlcNAc(b1-6)GalNAc
# Summary of the method: as §1
# Gal(b1-4)GlcNAc = target: Gal(b1-4)GlcNAc
# Summary of the method: as §1
# [14] = target: Gal(b1-4)GlcNAc(a1-6)Gal(b1-4)GlcNAc
# Summary of the method: as §1
# [15] = target: Gal(b1-4)GlcNAc(b1-2)Man(a1-3)Man(b1-4)GlcNAc(b1-4)GlcNAc
# Summary of the method: as §1
# [16] = target: Gal(b1-4)GlcNAc(b1-2)[Gal(b1-4)GlcNAc(b1-4)]Man(a1-3)[GlcNAc(b1-4)][Gal(b1-4)GlcNAc(b1-2)Man(a1-6)]Man(b1-4)GlcNAc(b1-4)GlcNAc
# Summary of the method: as §1
# [17] = target: Gal(b1-4)GlcNAc(b1-2)[Gal(b1-4)GlcNAc(b1-6)]Man(a1-6)[Gal(b1-4)GlcNAc(b1-2)Man(a1-3)]Man(b1-4)GlcNAc(b1-4)[Fuc(a1-6)]GlcNAc
# Summary of the method: as §1
# [18] = target: Gal(b1-4)GlcNAc(b1-3)Gal(b1-4)GlcNAc(b1-2)[Gal(b1-4)GlcNAc(b1-3)Gal(b1-4)GlcNAc(b1-6)]Man(a1-6)[Gal(b1-4)GlcNAc(b1-3)Gal(b1-4)GlcNAc(b1-2)Man(a1-3)]Man(b1-4)GlcNAc(b1-4)[Fuc(a1-6)]GlcNAc
# Summary of the method: as §1
# [19] = target: Gal(b1-4)GlcNAc(b1-3)Gal(b1-4)GlcNAc(b1-3)Gal(b1-4)GlcNAc(b1-3)Gal(b1-4)GlcNAc(b1-2)[Gal(b1-4)GlcNAc(b1-3)Gal(b1-4)GlcNAc(b1-3)Gal(b1-4)GlcNAc(b1-3)Gal(b1-4)GlcNAc(b1-6)]Man(a1-6)[Gal(b1-4)GlcNAc(b1-3)Gal(b1-4)GlcNAc(b1-3)Gal(b1-4)GlcNAc(b1-3)Gal(b1-4)GlcNAc(b1-2)Man(a1-3)]Man(b1-4)GlcNAc(b1-4)[Fuc(a1-6)]GlcNAc
# Summary of the method: as §1
# [20] = target: Gal(b1-4)GlcNAc(b1-3)Gal(b1-4)GlcNAc(b1-3)Gal(b1-4)GlcNAc(b1-3)Gal(b1-4)GlcNAc(b1-3)Gal(b1-4)GlcNAc(b1-2)Man(a1-3)[Gal(b1-4)GlcNAc(b1-3)Gal(b1-4)GlcNAc(b1-3)Gal(b1-4)GlcNAc(b1-3)Gal(b1-4)GlcNAc(b1-3)Gal(b1-4)GlcNAc(b1-2)Man(a1-6)]Man(b1-4)GlcNAc(b1-4)GlcNAc
# Summary of the method: as §1
# [21] = target: Gal(b1-4)GlcNAc(b1-3)Gal(b1-4)GlcNAc(b1-3)Gal(b1-4)GlcNAc(b1-3)Gal(b1-4)GlcNAc(b1-3)Gal(b1-4)GlcNAc(b1-2)[Gal(b1-4)GlcNAc(b1-3)Gal(b1-4)GlcNAc(b1-3)Gal(b1-4)GlcNAc(b1-3)Gal(b1-4)GlcNAc(b1-3)Gal(b1-4)GlcNAc(b1-6)]Man(a1-6)[Gal(b1-4)GlcNAc(b1-3)Gal(b1-4)GlcNAc(b1-3)Gal(b1-4)GlcNAc(b1-3)Gal(b1-4)GlcNAc(b1-3)Gal(b1-4)GlcNAc(b1-2)Man(a1-3)]Man(b1-4)GlcNAc(b1-4)[Fuc(a1-6)]GlcNAc
# Summary of the method: as §1
# [22] = target: Gal(b1-4)GlcNAc(b1-6)Gal(b1-4)GlcNAc
# Summary of the method: as §1
# Gal6S(b1-3)GlcNAc6S = target: Gal6S(b1-3)GlcNAc6S
# Summary of the method: as §1
# Gal6S(b1-4)Glc = target: Gal6S(b1-4)Glc
# Summary of the method: as §1
# GalNAc(a1-3)GalNAc = target: GalNAc(a1-3)GalNAc
# Summary of the method: as §1
# [23] = target: GalNAc(b1-3)Gal(a1-6)Gal(b1-4)Glc
# Summary of the method: as §1
# GalNAc(b1-3)GalNAc = target: GalNAc(b1-3)GalNAc
# Summary of the method: as §1
# GalNAc(b1-4)GlcNAc = target: GalNAc(b1-4)GlcNAc
# Summary of the method: as §1
# Glc(b1-6)Glc = target: Glc(b1-6)Glc
# Summary of the method: as §1
# [24] = target: GlcNAc(b1-3)Gal(b1-4)GlcNAc(b1-3)Gal(b1-4)GlcNAc(b1-3)Gal(b1-4)GlcNAc(b1-3)Gal(b1-4)GlcNAc(b1-2)[GlcNAc(b1-3)Gal(b1-4)GlcNAc(b1-3)Gal(b1-4)GlcNAc(b1-3)Gal(b1-4)GlcNAc(b1-3)Gal(b1-4)GlcNAc(b1-6)]Man(a1-6)[GlcNAc(b1-3)Gal(b1-4)GlcNAc(b1-3)Gal(b1-4)GlcNAc(b1-3)Gal(b1-4)GlcNAc(b1-3)Gal(b1-4)GlcNAc(b1-2)Man(a1-3)]Man(b1-4)GlcNAc(b1-4)[Fuc(a1-6)]GlcNAc
# Summary of the method: as §1
# [25] = target: GlcNAc(b1-3)Gal(b1-4)GlcNAc(b1-6)[Gal(b1-3)]GalNAc
# Summary of the method: as §1
# [26] = target: Man(a1-2)Man(a1-2)Man(a1-6)[Man(a1-3)]Man
# Summary of the method: as §1
# [27] = target: Man(a1-2)Man(a1-3)[Man(a1-2)Man(a1-6)]Man(a1-6)[Man(a1-2)Man(a1-2)Man(a1-3)]Man
# Summary of the method: as §1
# Man(a1-6)Man = target: Man(a1-6)Man
# Summary of the method: as §1
# [28] = target: Neu5Ac(a2-3)Gal(b1-3)GalNAc6S
# Summary of the method: as §1
# [29] = target: Neu5Ac(a2-3)Gal(b1-4)GlcNAc(b1-2)[Neu5Ac(a2-3)Gal(b1-4)GlcNAc(b1-6)]Man(a1-6)[Neu5Ac(a2-3)Gal(b1-4)GlcNAc(b1-2)Man(a1-3)][GlcNAc(b1-4)]Man(b1-4)GlcNAc(b1-4)GlcNAc
# Summary of the method: as §1
# [30] = target: Neu5Ac(a2-3)Gal(b1-4)GlcNAc(b1-3)Gal
# Summary of the method: as §1
# [31] = target: Neu5Ac(a2-3)Gal(b1-4)GlcNAc(b1-3)Gal(b1-4)[Fuc(a1-3)]GlcNAc
# Summary of the method: as §1
# [32] = target: Neu5Ac(a2-3)Gal(b1-4)GlcNAc6S
# Summary of the method: as §1
# [33] = target: Neu5Ac(a2-3)Gal(b1-4)[Fuc(a1-3)]GlcNAc(b1-3)GalNAc
# Summary of the method: as §1
# [34] = target: Neu5Ac(a2-6)Gal(b1-4)GlcNAc(b1-2)Man(a1-3)[Neu5Ac(a2-6)Gal(b1-4)GlcNAc(b1-2)Man(a1-6)]Man(b1-4)GlcNAc(b1-4)GlcNAc
# Summary of the method: as §1
# [35] = target: Neu5Ac(a2-6)Gal(b1-4)GlcNAc(b1-2)Man(a1-6)Man(b1-4)GlcNAc(b1-4)GlcNAc
# Summary of the method: as §1
# [36] = target: Neu5Ac(a2-6)Gal(b1-4)GlcNAc(b1-2)[Neu5Ac(a2-6)Gal(b1-4)GlcNAc(b1-4)]Man(a1-3)[GlcNAc(b1-4)][Neu5Ac(a2-6)Gal(b1-4)GlcNAc(b1-4)Man(a1-6)]Man(b1-4)GlcNAc(b1-4)GlcNAc
# Summary of the method: as §1
# [37] = target: Neu5Ac(b2-6)Gal(b1-4)GlcNAc
# Summary of the method: as §1
# Neu5Gc(a2-3)Gal(b1-4)Glc = target: Neu5Gc(a2-3)Gal(b1-4)Glc
# Summary of the method: as §1
binder,measurement,setting,value
Drgal1 (Danio rerio) (protein) MAGVLIQNMSFKVGQTLTITGVPKPDSTNFAINIGHSPEDIALHMNPRFDAHGDQCTIVCNSFQSGSWCEEHRDDNFPFIQDKEFQIKITFTNEEFLVTLPDGSEIHFPNRQGSEKYKYMYFEGEVRIQGVEIK,glycan array binding signal (z-score),[1],-0.59
same,glycan array binding signal (z-score),[2],0.383
same,glycan array binding signal (z-score),[3],0.084
same,glycan array binding signal (z-score),[4],-0.54
same,glycan array binding signal (z-score),[5],0.347
same,glycan array binding signal (z-score),[6],-0.091
same,glycan array binding signal (z-score),[7],-0.493
same,glycan array binding signal (z-score),[8],2.22
same,glycan array binding signal (z-score),[9],2.04
same,glycan array binding signal (z-score),Gal(a1-3)Gal(b1-3)GlcNAc,-0.76
same,glycan array binding signal (z-score),[10],-0.48
same,glycan array binding signal (z-score),[11],-0.114
same,glycan array binding signal (z-score),[12],1.9
same,glycan array binding signal (z-score),[13],-0.443
same,glycan array binding signal (z-score),Gal(b1-4)GlcNAc,-0.448
same,glycan array binding signal (z-score),[14],0.244
same,glycan array binding signal (z-score),[15],0.231
same,glycan array binding signal (z-score),[16],-0.015
same,glycan array binding signal (z-score),[17],0.501
same,glycan array binding signal (z-score),[18],1.92
same,glycan array binding signal (z-score),[19],2.07
same,glycan array binding signal (z-score),[20],7.35
same,glycan array binding signal (z-score),[21],2.15
same,glycan array binding signal (z-score),[22],0.065
same,glycan array binding signal (z-score),Gal6S(b1-3)GlcNAc6S,-0.095
same,glycan array binding signal (z-score),Gal6S(b1-4)Glc,0.281
same,glycan array binding signal (z-score),GalNAc(a1-3)GalNAc,0.206
same,glycan array binding signal (z-score),[23],-0.416
same,glycan array binding signal (z-score),GalNAc(b1-3)GalNAc,0.158
same,glycan array binding signal (z-score),GalNAc(b1-4)GlcNAc,3.67
same,glycan array binding signal (z-score),Glc(b1-6)Glc,-0.633
same,glycan array binding signal (z-score),[24],1.89
same,glycan array binding signal (z-score),[25],-0.519
same,glycan array binding signal (z-score),[26],-0.589
same,glycan array binding signal (z-score),[27],-0.28
same,glycan array binding signal (z-score),Man(a1-6)Man,1.43
same,glycan array binding signal (z-score),[28],-0.412
same,glycan array binding signal (z-score),[29],3.36
same,glycan array binding signal (z-score),[30],-0.372
same,glycan array binding signal (z-score),[31],-0.022
same,glycan array binding signal (z-score),[32],-0.362
same,glycan array binding signal (z-score),[33],5.78
same,glycan array binding signal (z-score),[34],0.521
same,glycan array binding signal (z-score),[35],0.046
same,glycan array binding signal (z-score),[36],-0.106
same,glycan array binding signal (z-score),[37],0.234
same,glycan array binding signal (z-score),Neu5Gc(a2-3)Gal(b1-4)Glc,0.145
